From the supplement of paper PMC8726507
A number with no mark means an inactive call.

System: Plasmodium falciparum NF54-HGL (transmission to Anopheles stephensi)
Experiment: percentage of barcode signal found in uninfected mosquitoes (transmission-blocking activity); higher = stronger blocking of transmission to mosquito, active = 80 or more
Settings: 10 µM; gametocyte preincubation time 24 h; readout time post-feed 8 days
Protocol: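 The mixture was fed to Anopheles stephensi in 96-well plates as blood meals tagged with DNA-barcoded Asaia bacteria. Eight days later, mosquitoes were classed infected or uninfected by luminescence (mean + 5 SD of unfed controls). Barcodes were quantified by Luminex MagPlex-TAG in the pooled uninfected and infected Asaia cultures, background-corrected, and the score is % of barcode signal in uninfected mosquitoes = 100*Iu/(Iu+Ii).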

SMILES | percentage of barcode signal found in uninfected mosquitoes
O=C(Nc1ccc2c(c1)B(O)OC2)c1ccccc1C(F)(F)F | 84.1% (active)
CC(C)(C)OC(=O)N1CCC(Cn2nc(-c3cnc4ccccc4c3)c3c(N)ncnc32)CC1 | 24.4%
c1ccc(-c2[nH]c3ccccc3c2C(c2ccccn2)N2CCCC2)cc1 (stereo not drawn) | 82.6% (active)
Cc1nn2c(O)c3c(nc2c1-c1ccc(F)cc1)CCCC3 | 9.19%
Nc1ncnc2c1ncn2[C@@H]1O[C@H](COS(=O)(=O)NC(=O)c2ccccc2O)[C@@H](O)[C@H]1O | -0.124%
CC1CCCCN1C(=O)NCCc1coc(-c2ccc(F)cc2)n1 (stereo not drawn) | 42%
Cc1cc(C(=O)Nc2ccc(-c3ccccc3)cc2)no1 | 64%
Brc1cncc(-c2cc(NCCCn3ccnc3)nc(-c3ccccc3)n2)c1 | -0.102%
O=C(NC1CCN(c2ccnc3ccccc23)C1)c1cccc(C(F)(F)F)c1 (stereo not drawn) | 71.6%
O=C(Nc1cccnc1)c1c(O)c2cccc3c2n(c1=O)CC3 | 20.2%
CC(C(=O)Nc1ccc2oc(-c3ccncc3)nc2c1)c1ccccc1 (stereo not drawn) | -6.05%
Nc1nccc2ccc(-c3ccc4nccn4c3)cc12 | 92.9% (active)
Cc1ccc2cc(C3NC(=O)c4ccccc4N3)c(Cl)nc2c1 (stereo not drawn) | 71.8%
O=C(NC1CC1)c1ccc(N2CCOc3ccc(Cl)cc32)s1 | 49.7%
O=C(c1cc2ccccc2o1)N1CCN(Cc2ccc3c(c2)OCO3)CC1 | 0.553%
N#Cc1nc(-c2ccccc2)oc1S(=O)(=O)c1ccc(Cl)cc1 | 72.7%
COc1ccc(C2=NN(C3CCCCCC3)C(=O)C2(C)C)cc1OCCCCOc1ccc(-c2nn[nH]n2)cc1 | 7.2%
CC1=Nc2ccc(Cl)cc2C(O)(c2ccc(C)cc2)N1CCN1CCCCC1 (stereo not drawn) | 83.9% (active)
Cc1cc(C(=O)Nc2cnn(Cc3ccc(Cl)cc3Cl)c2)no1 | 42.7%
Cc1nnc(NC(=O)c2cn(-c3ccccc3)nc2-c2ccccc2C)o1 | 81% (active)
Nc1ncnc2[nH]nc(Cc3cccc4ccccc34)c12 | 67.8%
O=C(Nc1ccc(N2CCNCC2)nc1)c1oc(-c2ccccc2)nc1C(F)(F)F | 79.2%
Cc1nn2c(=O)c3c([nH]c2c1-c1ccc(Cl)cc1)CCCC3 | 40.4%
